Measurements taken from PubChem BioAssay (NCI).
Compounds without any hit were thinned out: in the full panel of roughly 79,000, 15% have a hit. The source made the active and inactive calls. Cut-off read from the data, not from the text of the source: active = growth inhibition above about 70%; inactive = the rest.

What was measured:
[1] = NCI Yeast Anticancer Drug Screen. Data for the wt2 strain (AID 169);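 note: 0% = growth of vehicle-treated yeast cultures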; conditions: S. cerevisiae wt2 strain growth inhibition, hits give high values
Summary of the method: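 This strain belongs to a panel of yeast strains with defined genetic alterations in DNA damage repair or cell cycle control. Compounds are applied, and growth inhibition is measured against vehicle-treated cultures.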

[2] = NCI Yeast Anticancer Drug Screen. Data for the mlh1 strain (AID 171);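 note: 0% = growth of vehicle-treated control cultures of the same strain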; conditions: S. cerevisiae mlh1 strain growth inhibition, hits give high values
Summary of the method: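 Growth of the mutant yeast strain after compound exposure, expressed as inhibition relative to vehicle-only controls.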

[3] = NCI Yeast Anticancer Drug Screen. Data for the sgs1 strain (AID 173);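 note: 0% = growth of vehicle-only control cultures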; conditions: S. cerevisiae sgs1 mutant, hits give high values
Summary of the method: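 Growth of a yeast strain bearing a defined genetic alteration is measured after compound treatment. Inhibition is expressed relative to vehicle-only controls.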

[4] = NCI Yeast Anticancer Drug Screen. Data for the mlh1 rad18 strain (AID 175); conditions: S. cerevisiae mlh1 rad18 strain growth inhibition, hits give high values
Summary of the method: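 Read-out is yeast growth inhibition, calculated against vehicle-only controls. The compound was applied to a strain engineered with DNA damage repair alterations.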

[5] = NCI Yeast Anticancer Drug Screen. Data for the rad18 strain (AID 177); conditions: S. cerevisiae rad18 mutant growth inhibition, hits give high values
Summary of the method: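 Growth of the mutant yeast strain after compound exposure, normalised to vehicle-only cultures.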

[6] = NCI Yeast Anticancer Drug Screen. Data for the rad52 strain (AID 147);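 note: 0% = growth of vehicle-treated control cultures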; conditions: S. cerevisiae rad52 mutant growth inhibition, hits give high values
Summary of the method: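 Compounds are applied to a genetically defined yeast strain lacking normal DNA damage repair, and inhibition of growth is expressed relative to cultures given vehicle only.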

[7] = NCI Yeast Anticancer Drug Screen. Data for the wt1 strain (AID 149);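 note: 0% = growth of vehicle-treated wt1 cultures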; conditions: S. cerevisiae wt1 strain (SPY 50644) growth inhibition, hits give high values
Summary of the method: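 Vehicle-normalised growth inhibition; strain wt1; compound exposure.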

[8] = NCI Yeast Anticancer Drug Screen. Data for the rad50EPP+ strain (AID 151);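 note: 0% = growth of vehicle-treated control cultures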; conditions: S. cerevisiae rad50 mutant strain, hits give high values
Summary of the method: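 Compounds were applied to the rad50EPP+ yeast strain, which bears a defined DNA repair alteration, and growth inhibition was determined relative to vehicle-treated cultures.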

[9] = NCI Yeast Anticancer Drug Screen. Data for the mgt1 strain (AID 153); conditions: S. cerevisiae mgt1 mutant growth inhibition, hits give high values
Summary of the method: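 Strain: mgt1 yeast, one of a set carrying defined DNA damage repair or cell cycle control alterations. Compound-treated growth compared with vehicle.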

[10] = NCI Yeast Anticancer Drug Screen. Data for the rad50 strain (AID 155);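 note: 0% = growth of vehicle-only cultures of the same strain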; conditions: S. cerevisiae rad50 strain growth inhibition, hits give high values
Summary of the method: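 A DNA repair-deficient yeast mutant serves as the test organism; compound-induced growth inhibition is calculated against vehicle-treated cells.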

[11] = NCI Yeast Anticancer Drug Screen. Data for the mec2-1 strain (AID 157); conditions: S. cerevisiae mec2-1 strain, hits give high values
Summary of the method: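 Strain: mec2-1 (DNA repair/cell cycle alteration). Compound exposure, then growth measured; inhibition expressed relative to vehicle.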

[12] = NCI Yeast Anticancer Drug Screen. Data for the rad14 strain (AID 159);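 note: 0% = growth of vehicle-treated control cultures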; conditions: S. cerevisiae rad14 strain growth inhibition, hits give high values
Summary of the method: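 Vehicle-treated cultures served as the baseline for growth inhibition of a DNA repair-mutant yeast strain exposed to each compound.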

[13] = NCI Yeast Anticancer Drug Screen. Data for the sgs1 mgt1 strain (AID 161);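 note: 0% = growth of cultures given vehicle only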; conditions: S. cerevisiae sgs1 mgt1 strain, hits give high values
Summary of the method: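 Inhibition of yeast growth, normalised to vehicle-treated controls, is reported for a strain bearing genetic alterations in DNA damage repair.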

[14] = NCI Yeast Anticancer Drug Screen. Data for the CLN2oe strain (AID 163);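 note: 0% = growth of vehicle-only control cultures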; conditions: S. cerevisiae CLN2oe strain, hits give high values
Summary of the method: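 Growth of a genetically modified yeast strain is measured after compound exposure and compared with cultures given vehicle alone.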

[15] = NCI Yeast Anticancer Drug Screen. Data for the cln2 rad14 strain (AID 165);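 note: 0% = growth equal to vehicle treated cultures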; conditions: S. cerevisiae cln2 rad14 strain, hits give high values
Summary of the method: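 Compounds are applied to the cln2 rad14 yeast strain, and growth is then compared with that of vehicle-treated cultures to give inhibition.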

[16] = NCI Yeast Anticancer Drug Screen. Data for the bub3 strain (AID 167); conditions: S. cerevisiae bub3 mutant strain, hits give high values
Summary of the method: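 Inhibition values come from growth of compound-treated mutant yeast normalised to vehicle-treated controls.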

[17] = at 5.0 µM (retest, dose inferred, filed as 0.5)
[18] = at 50.0 µM (retest, dose inferred, filed as 5.0)

Measured: growth inhibition

CCOP(=O)(CC(C)P(=O)(OCC)OCC)OCC.C[CH2][Sn]([Cl])([Cl])[CH2]C (centres undefined)
active: [1]; at 33.0 µM 76% | [1]; at 100.0 µM 94% | [2]; at 100.0 µM 95% | [3]; at 33.0 µM 85% | [3]; at 100.0 µM 95% | [5]; at 33.0 µM 75% | [5]; at 100.0 µM 92%
inactive: [1]; at 1.2 µM -1% | [1]; at 3.7 µM -2% | [1]; at 11.0 µM 2% | [2]; at 1.2 µM 0% | [2]; at 3.7 µM 2% | [2]; at 11.0 µM 8% | [2]; at 33.0 µM 69% | [3]; at 1.2 µM -8% | [3]; at 3.7 µM 4% | [3]; at 11.0 µM 14% | [4]; [17] -2% | [4]; [18] 28% | [4]; at 50.0 µM 62.7% | [5]; at 1.2 µM -2% | [5]; at 3.7 µM 4% | [5]; at 11.0 µM 24%

CCOC(=O)C1=C(C(=O)OCC)C2(c3ccccc3)N(O1)c1ccccc1C2(C)C (centres undefined)
active: [6]; at 100.0 µM 71% | [9]; at 100.0 µM 78% | [11]; at 100.0 µM 74% | [13]; [17] 71% | [13]; [18] 71% | [13]; at 50.0 µM 79.8% | [14]; at 100.0 µM 79% | [16]; at 100.0 µM 77% | [1]; at 100.0 µM 75% | [2]; at 100.0 µM 80% | [3]; at 100.0 µM 81%
inactive: [6]; at 1.2 µM -3% | [6]; at 3.7 µM -2% | [6]; at 11.0 µM 0% | [6]; at 33.0 µM 3% | [7]; at 1.2 µM -2% | [7]; at 3.7 µM -5% | [7]; at 11.0 µM -4% | [7]; at 33.0 µM -1% | [7]; at 100.0 µM 54% | [8]; at 1.2 µM -6% | [8]; at 3.7 µM -7% | [8]; at 11.0 µM -5% | [8]; at 33.0 µM -6% | [8]; at 100.0 µM 15% | [9]; at 1.2 µM -1% | [9]; at 3.7 µM 0% | [9]; at 11.0 µM -1% | [9]; at 33.0 µM -3% | [10]; at 1.2 µM -1% | [10]; at 3.7 µM -2% | [10]; [17] 54% | [10]; at 11.0 µM -3% | [10]; at 33.0 µM -1% | [10]; [18] 54% | [10]; at 50.0 µM 63% | [10]; at 100.0 µM 67% | [11]; at 1.2 µM -3% | [11]; at 3.7 µM -3% | [11]; [17] 35% | [11]; at 11.0 µM -5% | [11]; at 33.0 µM -7% | [11]; [18] 35% | [11]; at 50.0 µM 27.5% | [12]; at 1.2 µM 0% | [12]; at 3.7 µM -4% | [12]; at 11.0 µM -3% | [12]; at 33.0 µM -8% | [12]; at 100.0 µM 62% | [14]; at 1.2 µM -4% | [14]; at 3.7 µM -2% | [14]; at 11.0 µM -4% | [14]; at 33.0 µM -5% | [15]; [17] 6% | [15]; [18] 6% | [15]; at 50.0 µM 43.3% | [16]; at 1.2 µM -6% | [16]; at 3.7 µM -5% | [16]; [17] 31% | [16]; at 11.0 µM 8% | [16]; at 33.0 µM 13% | [16]; [18] 31% | [16]; at 50.0 µM 44.4% | [1]; at 1.2 µM -2% | [1]; at 3.7 µM -3% | [1]; at 11.0 µM -2% | [1]; at 33.0 µM 0% | [2]; at 1.2 µM -3% | [2]; at 3.7 µM -6% | [2]; at 11.0 µM -5% | [2]; at 33.0 µM -3% | [3]; at 1.2 µM -5% | [3]; at 3.7 µM -5% | [3]; at 11.0 µM -6% | [3]; at 33.0 µM -2% | [4]; [17] 32% | [4]; [18] 32% | [4]; at 50.0 µM 15.4% | [5]; at 1.2 µM -4% | [5]; at 3.7 µM -11% | [5]; at 11.0 µM -12% | [5]; at 33.0 µM -4% | [5]; at 100.0 µM 68%

C[N+](C)(C)CC1CCCC(C[N+](C)(C)C)C1=O (centres undefined)
inactive: [6]; at 1.2 µM 0% | [6]; at 3.7 µM 1% | [6]; at 11.0 µM 9% | [6]; at 33.0 µM 34% | [7]; at 1.2 µM -1% | [7]; at 3.7 µM 3% | [7]; at 11.0 µM -1% | [7]; at 33.0 µM 13% | [8]; at 1.2 µM -3% | [8]; at 3.7 µM 3% | [8]; at 11.0 µM 13% | [8]; at 33.0 µM 64% | [9]; at 1.2 µM 0% | [9]; at 3.7 µM 2% | [9]; at 11.0 µM 5% | [9]; at 33.0 µM 27% | [10]; at 1.2 µM 2% | [10]; at 3.7 µM -18% | [10]; [17] 1% | [10]; at 11.0 µM 37% | [10]; at 33.0 µM 63% | [10]; [18] 35% | [11]; at 1.2 µM 1% | [11]; at 3.7 µM 5% | [11]; [17] 6% | [11]; at 11.0 µM 10% | [11]; at 33.0 µM 25% | [11]; [18] -19% | [12]; at 1.2 µM -1% | [12]; at 3.7 µM 0% | [12]; at 11.0 µM 8% | [12]; at 33.0 µM 38% | [13]; [17] 3% | [13]; [18] 50% | [13]; at 50.0 µM 68.3% | [14]; at 1.2 µM 0% | [14]; at 3.7 µM 1% | [14]; at 11.0 µM 6% | [14]; at 33.0 µM 12% | [14]; at 100.0 µM 24% | [15]; [17] 6% | [15]; [18] 21% | [15]; at 50.0 µM 25.5% | [16]; at 1.2 µM -1% | [16]; at 3.7 µM 4% | [16]; [17] -45% | [16]; at 11.0 µM 4% | [16]; at 33.0 µM 44% | [16]; [18] 41% | [1]; at 1.2 µM -3% | [1]; at 3.7 µM 7% | [1]; at 11.0 µM 2% | [1]; at 33.0 µM 5% | [2]; at 1.2 µM 0% | [2]; at 3.7 µM 3% | [2]; at 11.0 µM 7% | [2]; at 33.0 µM 26% | [3]; at 1.2 µM -1% | [3]; at 3.7 µM 3% | [3]; at 11.0 µM 15% | [3]; at 33.0 µM 64% | [4]; [17] 8% | [4]; [18] 62% | [5]; at 1.2 µM 1% | [5]; at 3.7 µM 13% | [5]; at 11.0 µM 44%
active: [6]; at 100.0 µM 96% | [7]; at 100.0 µM 98% | [8]; at 100.0 µM 99% | [9]; at 100.0 µM 99% | [10]; at 50.0 µM 91.8% | [10]; at 100.0 µM 99% | [11]; at 50.0 µM 99.8% | [11]; at 100.0 µM 98% | [12]; at 100.0 µM 99% | [16]; at 50.0 µM 89.2% | [16]; at 100.0 µM 99% | [1]; at 100.0 µM 94% | [2]; at 100.0 µM 99% | [3]; at 100.0 µM 99% | [4]; at 50.0 µM 97.2% | [5]; at 33.0 µM 93% | [5]; at 100.0 µM 98%
